Laboratory results as given in PubChem BioAssay (NCATS).
Inconclusive results are not listed. Where a call stands in place of a potency, no number is given. Activity calls are given as the source filed them. Calls come from the whole dose curve; as a rule, active = well fitted inhibition curve with a large enough effect; inconclusive = small, poorly fitted or top-dose-only effect; inactive = no such curve, though single readings can be large or run the other way. Where a SMILES comes first, the peptide text is derived from it. [ ]: non-standard residue; d: D form. pGlu = O=C1CC[C@@H](C(=O)O)N1

What follows are compounds tested against Cytochrome P450 3A7 (Homo sapiens) (UniProt P24462) (assay: Cytochrome P450 family 3 subfamily A member 7 (CYP3A7) small molecule antagonists: luciferase biochemical qHTS assay (AID 1963596; note: nearly all actives have a fitted effect of over 40% in size)). Conditions: P450-Glo CYP3A7 enzyme luminescence, 1 h; series mostly up to 57.4 µM.
Chain of Cytochrome P450 3A7 (Homo sapiens) (P24462 whole entry, looked up): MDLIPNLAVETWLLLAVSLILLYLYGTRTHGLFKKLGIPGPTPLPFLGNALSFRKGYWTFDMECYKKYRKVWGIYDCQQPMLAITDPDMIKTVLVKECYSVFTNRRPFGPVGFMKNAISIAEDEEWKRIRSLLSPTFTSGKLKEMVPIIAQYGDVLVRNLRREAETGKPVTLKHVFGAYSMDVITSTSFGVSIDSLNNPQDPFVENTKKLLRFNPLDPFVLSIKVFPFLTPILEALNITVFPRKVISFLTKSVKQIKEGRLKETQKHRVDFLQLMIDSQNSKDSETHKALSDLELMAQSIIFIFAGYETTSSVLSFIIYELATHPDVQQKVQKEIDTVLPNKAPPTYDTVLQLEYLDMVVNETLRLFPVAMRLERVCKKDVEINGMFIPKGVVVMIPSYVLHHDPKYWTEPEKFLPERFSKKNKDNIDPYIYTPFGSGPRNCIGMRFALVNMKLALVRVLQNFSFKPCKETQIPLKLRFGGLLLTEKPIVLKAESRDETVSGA
Description: National Center for Advancing Translational Sciences [NCATS] Assay Overview: Cytochrome P450 (CYP) enzymes are membrane-bound hemeproteins that play a key role in metabolism of drugs and xenobiotics. The CYP3A subfamily is the most abundant, representing 30% of the total adult hepatic CYP content, whereas CYP3A7 is found predominantly in human fetal liver and accounts up to 50% of the total fetal hepatic CYP content. Testing the effect of chemicals on CYP isozymes is useful to minimize the adverse drug reactions and toxicities in the drug development process. Chemicals were tested for their effect on CYP enzyme activities by using P450-Glo (TM) screening systems (Promega Corporation, Madison, WI). These systems provide a luminescent method containing proluciferin substrates and are converted to luciferin products by CYP isozymes. The luciferin products formed are detected with a luciferin detection reagent, and the amount of light produced is proportional to CYP activity. P450-Glo (TM) CYP3A7 screening system (Catalog. No. V8812) was used to detect the compounds that interfere with CYP3A7 activity. The positive control compound used for CYP3A7 assay is ketoconazole (Sigma-Aldrich, St. Louis, MO).
Assay Protocol Summary: Two ul of enzyme-substrate mix was dispensed into medium binding white/solid 1536-well plates (Greiner Bio-One North America Inc., Monroe, NC) using a Flying Reagent Dispenser (FRD, Aurora Discovery, San Diego, CA). Compounds dissolved in DMSO, and positive control (ketoconazole) were transferred to the assay plates at 23 nl using a Pintool station (Wako, San Diego, CA). The assay plates were incubated at room temperature for 10 min. Then 2 ul of NADPH regeneration solution was added to each well of the assay plates using an FRD and incubated at room temperature for 1 h. The reaction was stopped by adding 4 ul of detection reagent using an FRD and after 20 min incubation at room temperature the luminescence signal was measured using a ViewLux plate reader (Perkin Elmer, Shelton, CT). Data were expressed as relative luminescence units.
Potency is the fitted concentration of half-maximal effect.

Structure (SMILES) | Potency | outcome | activity change, negative = inhibition
CCOc1ccc(-c2nn3ncccc3c2-c2ccc(S(C)(=O)=O)cc2)cc1 | inactive | – | –
O=C(O)/C=C/c1ccc(Cn2ccnc2)cc1 | inactive | – | –
Cc1cccc(C)c1NC(=O)CC12CCCN1CCC2 | inactive | – | –
CCCCN=C(N)NC(=N)N | – | inactive | –
Cc1cccc(C)c1NC(=O)C(C)N (stereo not given) | inactive | – | –
COc1cccc(C(=O)NC(c2ccc(Cl)cc2)c2cc(Cl)c3cccnc3c2O)c1 (stereo not given) | inactive | – | –
Cc1ccc(C(C)C)c(O)c1 | inactive | – | –
C[n+]1ccccc1/C=N/O | inactive | – | –
O=C(O)[C@@H]1CCCN1 | inactive | – | –
CCCCN(CCN(CCCC)C(=O)N1CCOCC1)C(=O)N1CCOCC1 | inactive | – | –
COc1ccc(C(=O)c2ccccc2)c(O)c1 | inactive | – | –
CC1(C)NC(=O)N(c2ccc([N+](=O)[O-])c(C(F)(F)F)c2)C1=O | inactive | – | –
CNC1CN(c2ccc3c(=O)c(C(=O)O)cn(-c4nccs4)c3n2)CC1OC (stereo not given) | – | – | 23% [at 11.5 µM] (inactive)
CC(C)(C)C1CCN(C(=O)n2ncc(C(O)(c3ccccc3)c3ccccc3)n2)CC1 | inactive | – | –
CNCCc1ccccn1 | inactive | – | –
CO/N=C(\C(=O)N[C@@H]1C(=O)N2C(C(=O)O)=C(CSc3nc(=O)c(O)nn3C)CS[C@H]12)c1csc(N)n1 | inactive | – | –
CCNC(=O)[C@@H]1CCCN1C(=O)[C@H](CCCN=C(N)N)NC(=O)[C@H](CC(C)C)NC(=O)CNC(=O)[C@H](Cc1ccc(O)cc1)NC(=O)[C@H](CO)NC(=O)[C@H](Cc1c[nH]c2ccccc12)NC(=O)[C@H](Cc1cnc[nH]1)NC(=O)[C@@H]1CCC(=O)N1 ([pGlu]HWSYGLRP-NHEt) | inactive | – | –
O=[N+]([O-])c1cn2c(n1)OC[C@@H](OCc1ccc(-c3ccc(OC(F)(F)F)cc3)nc1)C2 | inactive | – | –
CC(C)(CO)[C@@H](O)C(=O)NCCCO | inactive | – | –
CCCCCCCCCCC(CO)CCCCCCCC (stereo not given) | inactive | – | –

Structure (SMILES) | Potency | outcome | activity change, negative = inhibition
O=C(O)CN(CCOCCOCCN(CC(=O)O)CC(=O)O)CC(=O)O | – | – | 3.38% [at 0.91 µM] (inactive)
COc1cc(C(=O)NC(c2ccc(Cl)cc2)c2cc(Cl)c3cccnc3c2O)cc(OC)c1OC (stereo not given) | inactive | – | –
CCOC(=O)C(=O)CCCCCCl | inactive | – | –
Cc1cc(NS(=O)(=O)c2ccc(N)cc2)no1 | inactive | – | –
COc1c(N2C[C@@H]3CCCN[C@H]3C2)c(F)cc2c(=O)c(C(=O)O)cn(C3CC3)c12 | inactive | – | –
OC[C@H]1O[C@@H]2O[C@H]3[C@H](O)[C@@H](O)[C@@H](O[C@H]4[C@H](O)[C@@H](O)[C@@H](O[C@H]5[C@H](O)[C@@H](O)[C@@H](O[C@H]6[C@H](O)[C@@H](O)[C@@H](O[C@H]7[C@H](O)[C@@H](O)[C@@H](O[C@H]8[C@H](O)[C@@H](O)[C@@H](O[C@H]1[C@H](O)[C@H]2O)O[C@@H]8CO)O[C@@H]7CO)O[C@@H]6CO)O[C@@H]5CO)O[C@@H]4CO)O[C@@H]3CO | inactive | – | –
On1ncc(C2CCNCC2)c1-c1cccc(-c2ccccc2)c1 | inactive | – | –
Clc1ccc(C2(c3ccc(-c4cn[nH]c4)cc3)CCNCC2)cc1 | 12.6 µM (active) | – | –
CC(CNS(=O)(=O)C(C)C)c1ccc(-c2ccc(C#N)cc2)cc1 (stereo not given) | inactive | – | –
CCCN(CCC)S(=O)(=O)c1ccc(C(=O)O)cc1 | inactive | – | –
CS(=O)(=O)OCCCCOS(C)(=O)=O | inactive | – | –
CCCc1ncc(C(=O)O)s1 | inactive | – | –
CCOC(=O)C(C)(C)Oc1ccc(Cl)cc1 | inactive | – | –
CCN1CCC[C@H]1CNC(=O)c1cc(S(N)(=O)=O)ccc1OC | inactive | – | –
NCCNC(=O)c1ccc(Cl)cn1 | inactive | – | –
O=[N+]([O-])c1ccc(Oc2ccc(N=C=S)cc2)cc1 | 2.39 µM (active) | – | –
CC(=O)Nc1ccc(CC(=O)O)cc1 | inactive | – | –
C=CCN1C[C@H](C(=O)N(CCCN(C)C)C(=O)NCC)C[C@@H]2c3cccc4[nH]cc(c34)C[C@H]21 | inactive | – | –
Oc1ccc(C2(c3ccccc3F)CCC(F)(F)CC2)cc1 | 5.01 µM (active) | – | –
COc1cc2c(Oc3ccc(-c4cnc(Nc5ccc(F)cc5)n(C)c4=O)cc3F)ccnc2cc1OCCCN1CCOCC1 | inactive | – | –
